Bioassay records from PubChem.
Pf growth 48h: Primary qHTS for delayed death inhibitors of the malarial parasite plastid, 48 hour incubation; P. falciparum luciferase growth in erythrocytes, 48 h; AID 504832, 2011; Potency, µM (doses to about 28.7 µM), without a hit: top-dose activity change, negative = inhibition, hits mostly inhibitors; 5.9% of 310,000 active; note: potency is the fitted concentration of half-maximal effect; % is set by controls: 0 for no effect and ±100 for the full control effect
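In quantitative HTS format, infected erythrocytes bearing luciferase-reporter parasites were treated for a single generation at 37 C. Luminescence after adding detection reagent served as the growth measure.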
Shiga toxin inh: A qHTS for Small Molecule Inhibitors of Shiga Toxin; Vero cells, Shiga toxin protein synthesis inhibition reporter; inhibition, % at 38.7 µM; 9.2% of 290,000 active; in the data active = inhibition mostly above about 28%, no sharp cut-off; inactive = mostly below about 43%; note: 0% is about no effect
Pf growth 96h: Primary qHTS for delayed death inhibitors of the malarial parasite plastid, 96 hour incubation; P. falciparum luciferase reporter growth, 96 h; 6.9% of 320,000 active; Potency, µM (top dose mostly 28.7 µM), without a hit: top-dose activity change, negative = inhibition, hits mostly inhibitors; note: potency is the fitted concentration of half-maximal effect; % is set by controls: 0 for no effect and ±100 for the full control effect
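Erythrocytes infected with luciferase-expressing P. falciparum were dispensed at 2% hematocrit and 0.05% parasitemia (final), then incubated with compounds 96 hours at 37 C in 5% CO2. Luminescence after detection reagent addition reported growth.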
NS1 function inh: qHTS Assay for Inhibitors of Influenza NS1 Protein Function. Potency, µM (series often up to 46.1 µM), for inactives: at the highest dose activity, positive = more growth. 0.4% of 270,000 active; calls by dose curve; note: potency is the fitted concentration of half-maximal effect; actives are rising curves; nearly all actives have a fitted effect of over 50% in size
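Recovery from NS1-induced slow growth read by OD600 in budding yeast switched to galactose assay medium (pH 6.0, -URA) at 1:100 dilution. Compound 23 nl per well; the matching strain lacking NS1 serves as control.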
CHX counter: Cycloheximide Counterscreen for Small Molecule Inhibitors of Shiga Toxin. max response, %. cell reporter, cycloheximide protein synthesis inhibition counterscreen. AID 2314, 2010. 12% of 300,000 active; in the data active = max response mostly above about 13%, no sharp cut-off; inactive = mostly below about 14%; note: read at 38.3 µM for the half of the compounds with a filed dose; 0% is about no effect
FBPA Giardia inh: qHTS Assay for Inhibitors of Fructose-1,6-bisphosphate Aldolase from Giardia Lamblia; A8B2U2; purified Giardia FBPA; Potency, µM (highest dose often 59.6 µM), inactives show at the top dose activity, negative = inhibition, hits mostly inhibitors; 0.71% of 290,000 active; note: potency is the fitted concentration of half-maximal effect; % is set by controls: 0 for no effect and ±100 for the full control effect; nearly all actives have a fitted effect of over 55% in size
Target sequence (A8B2U2 whole entry, looked up): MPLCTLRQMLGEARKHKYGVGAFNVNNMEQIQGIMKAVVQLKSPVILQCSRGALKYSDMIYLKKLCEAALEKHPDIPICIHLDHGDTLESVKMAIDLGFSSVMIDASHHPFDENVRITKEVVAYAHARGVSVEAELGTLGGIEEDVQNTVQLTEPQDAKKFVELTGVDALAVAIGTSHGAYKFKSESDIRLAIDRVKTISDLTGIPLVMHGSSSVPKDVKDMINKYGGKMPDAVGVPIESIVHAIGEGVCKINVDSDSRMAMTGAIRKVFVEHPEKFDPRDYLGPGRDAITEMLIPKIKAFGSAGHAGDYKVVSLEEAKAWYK
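Giardia FBPA (40 nM reagent) was preincubated 10 min at RT with compound (up to 57.5 uM final), then substrate plus GAPDH/TPI/NAD/arsenate coupling system with diaphorase/resazurin was added; resorufin fluorescence (525/598 nm) was read after 20 min.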
Starred values were filed as active, the others as inactive; i = inactive; ? = inconclusive; · = not tested or not shown; + = active, no number; [ ] = another dose, or the depositor's remark. Compounds with a hit are over-represented: about 21% of the library has one in this group of screens. Unless noted, calls come from the whole dose curve; as a rule, active = well fitted curve in the direction sought with a large enough effect; inconclusive = small, poorly fitted or top-dose-only effect, or another doubt; inactive = no such curve, though single readings can be large; an effect the other way counts as inactive or inconclusive.

SMILES	Pf growth 48h	Shiga toxin inh	Pf growth 96h	NS1 function inh	CHX counter	FBPA Giardia inh
CCCN1CCC(=O)N(C(CSc2ccc(OC)cc2)CC(C)C)CC1 (configuration not stated)	·	53*	·	·	43*	10%
CCOC(=O)c1c(C)oc2cc(Br)c(OC)cc12	29%	48	·	-2%	-3	-2%
Cc1ccc(C2(C(F)(F)F)NC(=O)N3N=C4CCCCCN4C3=C2C#N)cc1 (configuration not stated)	11%	9	29%	·	6	2%
COC(=O)C1=C(C(=O)OC)[C@@H]2N(C)c3ccccc3[C@@]23C[C@@H](C(=O)OC)N(S(=O)(=O)c2ccc(C)cc2)C3=N1	·	·	·	·	·	5%[12.9 µM]
Cn1cccc1C(=O)N1CCC2(CC1)CN(Cc1ccc(C#N)cc1)C2	·	·	·	·	·	2%
CCOC(=O)Cn1nc(/C=C/c2ccc(C(C)C)cc2)ccc1=O	99%	33	73%	-3%	9.7*	-1%
O=C1CN(C(=O)/C=C/c2ccc(Cl)cc2)c2ccccc2N1	?	13	?	·	13	-19%
CCN(C(=O)C(C)Sc1ccc(S(=O)(=O)N2CCOCC2)cn1)c1ccccc1 (configuration not stated)	13µM*	·	?	·	·	·
COC(=O)c1ccc(-c2ccc(C(c3c(C)[nH][nH]c3=O)c3c(C)[nH][nH]c3=O)o2)cc1	-24%	28	97%	·	11	4.5µM*
Cc1cc(C(=O)COc2ncnc3sccc23)c(C)n1C1CC1	39%	92*	·	-48%	49*	-7%
COc1cccc(/C=N/Nc2nnc3c(n2)[nH]c2ccccc23)c1OC	-6%	50*	0%	-1%	36*	3%
CCOc1ccc(-c2ncncc2-c2ccccc2OC)c(O)c1	2.9µM*	5	?	1%	9	-1%
O=C(Cn1ncc(Cl)c(Cl)c1=O)NC1CCCCC1	-24%	·	?	·	·	·
CC(C)(C)c1ccc(C(=O)Nc2cccc(-n3cnnn3)c2)cc1	28%	34*	?	-82%	24*	·
CCOC(=O)c1cnc2ccc(OC)cc2c1NCCN1CCOCC1	?	34	?	-2%	7	3%
C/C=C\C(=O)Nc1cccc(C2=NOC3(C2)C[C@@H](C(N)=O)N(C(=O)c2ccccc2)C3)c1 (some centres not stated)	?	-2	?	-2%	-4	2%
COc1ccccc1CNC(=O)c1ccc(-c2ccccc2C(F)(F)F)o1	?	11	?	-3%	-1	-7%
CCCCNS(=O)(=O)c1cc(-c2nn(C)c(=O)c3ccccc23)ccc1C	13µM*	-5	14%	-1%	2	-8%
COCCN1C(=O)/C(=C/c2ccc(OCc3ccc(C(=O)O)cc3)c(OC)c2)SC1=Nc1ccccc1	12µM*	-3	8.3µM*	0%	-5	14%
COc1ccc(NC(=O)COC(=O)Cn2cnc3ccccc3c2=O)c(OC)c1	-15%	·	-24%	·	·	·
COc1ncc2nc(-c3cccs3)c(=O)n(C)c2n1	·	·	·	·	·	-1%
CC(=O)Nc1ccc(N/C=C/C(=O)c2ccc(C)cc2)cc1	78%	55*	?	28%	27*	13%
CN(C)c1ccc(-c2cc(C3C4C=CCCC4(C)C(=O)N3Cc3ccccc3)ccc2F)cc1 (configuration not stated)	·	41	·	·	5	0%
CCC(=O)Nc1nc2ccc3sc(C)nc3c2s1	?	96*	-6%	-7%	50*	-27%
Oc1ccc(Br)cc1-c1ccnn1-c1ccccc1	?	-14	?	-11%	5	-8%
SMILES	Pf growth 48h	Shiga toxin inh	Pf growth 96h	NS1 function inh	CHX counter	FBPA Giardia inh
Cc1cccc(N2CCN(C(=O)c3cc(COc4ccc(F)c(F)c4)on3)CC2)n1	26%	59	23%	-35%	40*	·
CCCCOc1cccc(OCCCC)c1C(=O)Nc1cc(C)on1	2.1µM*	-9	25%	-17%	0	0%
COC(=O)COc1ccc(S(=O)(=O)Nc2ccc3c(c2)OCCO3)cc1C	75%	68*	-7%	8%	25*	5%
Cn1nnnc1Sc1ncnc2scc(-c3ccc(F)cc3)c12	0%	19	?	-17%	-6	1%
NC(=O)c1cc(C(=O)Cc2ccc(Cl)cc2)c[nH]1	69%	40*	56%	3%	23*	4%
CCCCCCN(C(=O)CCCCCN1C(=O)NC(c2ccc(-c3ccccc3)cc2)C(C(=O)OCc2ccccc2)=C1C)C(C(=O)NCCCC)c1ccc(OCC(=O)OC)cc1 (configuration not stated)	?	-16	4.7µM*	21%	-4	0%
Cc1ccc(NC(=O)C2CCC(CNC(=O)[C@@H]3Cc4ccccc4CN3)CC2)c(C)c1 (some centres not stated)	3%	2	?	-4%	-2	·
O=C(CSc1nccn1-c1ncc(C(F)(F)F)cc1Cl)c1ccc(Cl)cc1	120%	+	116%	0%	47*	3%
COc1ccc(-c2noc3c2-c2nc(-c4ccccc4F)sc2CC3)cc1	15%	-2	11%	5%	-4	2%
CC1C(=O)NN=C1C(=O)N/N=C/c1cccs1 (configuration not stated)	87%	86*	26%	·	19*	-19%
NC(=O)CS(=O)C(c1ccccc1)c1ccccc1 (configuration not stated)	-8%	22	6µM*	·	-5	8%
Cc1cc(NC(=O)c2ccc([N+](=O)[O-])cc2)no1	61%	9	?	35%	2	1%
CCn1cc(/C=C/c2cc[n+](C)cc2)c2ccccc21	0.37µM*	22	0.21µM*	6%	-2	?
CC(=O)c1ccc(NC(=O)C2(c3ccccc3)CC2(Cl)Cl)cc1 (configuration not stated)	?	88*	?	-10%	40*	-11%
Cc1cc(/C=C(\C#N)C(=O)O)c(C)n1C1CC1	3%	-8	5%	25%	1	-3%
Cc1ccc(C(=O)CSc2nc3ccccc3o2)cc1	·	50	?	-2%	26*	-1%
Cc1ccc(NC(=O)CCn2nnc3ccccc32)cc1	50%	79*	14%	-3%	25*	-3%
FC(F)(F)c1ccccc1-c1cc(NCc2cccs2)ncn1	·	·	·	·	·	0%
Cc1cc(NC(=O)COc2ccccc2C)ccc1NC(=O)c1cccs1	-21%	2	?	-17%	5	-1%
CNS(=O)(=O)c1cccc(C(=O)OCC(=O)N2CC(C)OC(C)C2)c1 (configuration not stated)	14%	-7	25%	-10%	2	-1%
COCCNC(=O)/C(C#N)=C/c1cc(C)n(C2CCCCC2)c1C	73%	69*	0%	·	28*	4%
COC(=O)c1cccc(NC(=O)Nc2ccccc2OC)c1	70%	43*	33%	-8%	23*	-12%
Cc1cc2cc(CNC(=O)Nc3ccccc3)ccc2n1C	-6%	48*	-19%	?	18*	-6%
Cc1cc(-c2cccs2)n[nH]1	7%	28	·	-1%	14	3%
